Measurements from PubChem BioAssay (NCI).
Compounds without any hit were thinned out: in the full panel of roughly 83,000, 20% have a hit.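 Each cell line was grown in a 96-well plate and treated with one concentration of compound for 48 hours. Values below 10 were considered active.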 A number with no mark means an inactive call. Activity calls are given as the source filed them.

Key:
Assay in all cases: NCI-60 one-dose screen, 48 h (100 = growth as untreated, 0 = no growth, -100 = all killed)
Conditions in all cases: 10 µM unless noted
[1] = test system: NCI-H23 lung
[2] = test system: NCI-H226 lung
[3] = test system: NCI-H322M lung
[4] = test system: HOP-62 NSCLC
[5] = test system: NCI-H460 lung
[6] = test system: HOP-92 NSCLC
[7] = test system: NCI-H522 lung
[8] = test system: A549/ATCC NSCLC
[9] = test system: 786-0 renal
[10] = test system: COLO 205 colon
[11] = test system: DU-145 prostate
[12] = test system: K-562 leukemia
[13] = test system: MALME-3M melanoma
[14] = test system: MDA-MB-231 breast
[15] = test system: RXF 393 renal
[16] = test system: SF-268 CNS
[17] = test system: SF-295 CNS
[18] = test system: SF-539 CNS
[19] = test system: UACC-257 melanoma
[20] = test system: M14 melanoma

Compound	growth [1]	growth [2]	growth [3]	growth [4]	growth [5]	growth [6]	growth [7]	growth [8]	growth [9]	growth [10]	growth [11]	growth [12]	growth [13]	growth [14]	growth [15]	growth [16] [%]	growth [17]	growth [18]	growth [19] [%]	growth [20]
O=[N+]([O-])c1ccc(N=Nc2c(O)c(N=Nc3cc([N+](=O)[O-])cc([N+](=O)[O-])c3O)cc(N=Nc3cc(S(=O)(=O)O)cc4cc(S(=O)(=O)O)cc(O)c34)c2O)cc1	96.4%	113%	89.3%	98.6%	105%	101%	86.6%	102%	103%	108%	108%	77.7%	101%	102%	112%	101	106%	102%	105	92.4%
Cc1ccc(-c2nc(C#N)c(S(=O)(=O)N(C)CCO)o2)cc1	80.3%	124%	93.3%	97.7%	89.3%	88.9%	17.5%	99%	79.6%	44.3%	90.2%	25%	60.1%	81.4%	107%	72.6	104%	43%	77.9	61.7%
CCCCn1c(=O)c(/C=C/C(=O)/C=C/c2ccc(OC)cc2)cc2cc(Cl)ccc21	48.6%	70%	72.7%	102%	20.7%	102%	56.3%	51.1%	28.4%	88.3%	53.5%	25.2%	119%	83.8%	84.5%	42.6	19.9%	91.8%	92.1	95%
COc1cc(C(=O)Nc2cc(O)c(C/C=C(\C)CCC=C(C)C)c(O)c2)cc2c1O[C@]1(C)CC[C@@H](O)C(C)(C)[C@H]1C2	27.8%	40.5%	48.2%	8.47% (active)	12.4%	-2.91% (active)	18.8%	11.9%	-6.12% (active)	-22.2% (active)	27%	-31.5% (active)	-5.78% (active)	-36.5% (active)	-40.3% (active)	24.8	-36.2% (active)	-41.7% (active)	24	-0.604% (active)
C=C1C(=O)O[C@H]2[C@H]1CC/C(COC(=O)c1cccnc1N)=C\CC[C@@]1(C)O[C@@H]21	33.9%	26.7%	87%	22.8%	5.22% (active)	8.05% (active)	-15.3% (active)	28.4%	9.12% (active)	-76.5% (active)	14%	10.1%	-3.98% (active)	-9.35% (active)	-2.17% (active)	23.9	34.5%	12.6%	57.8	10.2%
NC(=N\N=C\c1ccccc1O)/C(N)=N/N=C/c1ccccc1O	90.9%	96%	80.5%	84.5%	70.1%	76.2%	63.5%	73.6%	85.2%	97.1%	80.1%	71.1%	79%	83.6%	106%	78.8	77.7%	81.3%	84.3	79%
COc1ccc(-c2cc(-c3nnc(SCC(=O)Nc4ccc(/C(C)=N\O)cc4)n3-c3ccccc3)c3cc(OC)ccc3n2)cc1	86.4%	86.1%	79%	79.4%	83.9%	78.4%	35.1%	51.2%	83.5%	93.6%	85%	48%	105%	46.1%	83.6%	71.4	80.3%	82.6%	71	70.1%
C=C1C(=O)O[C@H]2[C@H]1CC/C(COC(=O)CCCCCCCC(=O)OC/C1=C/CC[C@@]3(C)O[C@H]3[C@H]3OC(=O)C(=C)[C@@H]3CC1)=C\CC[C@@]1(C)O[C@@H]21	2.7% (active)	47%	84.7%	79.2%	61.4%	17.9%	-71.1% (active)	82.6%	4.86% (active)	-61.6% (active)	27.8%	3.32% (active)	-19.7% (active)	-10.3% (active)	-70.6% (active)	30.9	86.7%	-1.74% (active)	58.2	8.2% (active)
C#C[C@@]1(O)[C@@H](CO)O[C@@H](n2cc(I)c3c(N)ncnc32)[C@@H]1O	-14.5% (active)	52.2%	20%	-3.39% (active)	-25.4% (active)	-23.8% (active)	-49.6% (active)	-56.5% (active)	-24.3% (active)	-50.2% (active)	7.45% (active)	6.9% (active)	-5.65% (active)	2.55% (active)	-27.7% (active)	28.5	10.5%	-40.5% (active)	44.7	22.4%
O=C1C(Cl)=C(NCCCN(CCCNC2=C(Cl)C(=O)c3ccccc3C2=O)C2=C(Cl)C(=O)c3ccccc3C2=O)C(=O)c2ccccc21	-13.5% (active)	88.1%	61.5%	102%	39.2%	87.9%	73.8%	45.6%	90.5%	-13.8% (active)	-88% (active)	12.2%	-28.4% (active)	38.5%	85.3%	74.7	91.4%	88.3%	52.6	11.7%
COc1cc(-c2csc(NC(=O)Nc3cc(Cl)cc(Cl)c3)n2)cc(OC)c1OC	23.7%	27.5%	-42.1% (active)	-64.8% (active)	-61.6% (active)	-14.3% (active)	37.5%	-45.9% (active)	-29.2% (active)	5.56% (active)	-15.6% (active)	32.4%	-31.5% (active)	-14.5% (active)	15.6%	27.7	-46.1% (active)	46.4%	56.7	-6.33% (active)
C=C1C(=O)O[C@H]2[C@H]1CC/C(COC(=O)CCCCCCCCC(=O)OC/C1=C/CC[C@@]3(C)O[C@H]3[C@H]3OC(=O)C(=C)[C@@H]3CC1)=C\CC[C@@]1(C)O[C@@H]21	-37.5% (active)	1.19% (active)	83.9%	60.2%	27.1%	-25.9% (active)	-51.3% (active)	77.1%	-29.1% (active)	-46.4% (active)	6.71% (active)	1.49% (active)	-18.4% (active)	-41.2% (active)	-86.6% (active)	20.7	87.4%	-36.6% (active)	24.6	-44.7% (active)
N#Cc1ccc(Oc2ccc3ccc(=O)oc3c2)cc1	101%	102%	111%	102%	103%	67%	105%	109%	95.5%	102%	107%	79%	126%	98.5%	81.8%	105	112%	101%	114	92%
